# Compound activity (PubChem)
# Rows were chosen to be rich in hits. Some 12% of all compounds tested hit in one or more screens of this group.
# Pf growth 96h – inhibits malaria parasite growth, 96 h; P. falciparum luciferase reporter growth, 96 h; Potency, µM (top dose mostly 28.7 µM), usual class: inhibitors; 6.9% of 320,000 active; AID 504834
#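 Two-generation exposure (96 h) targets delayed-death phenotype. Reporter parasites carrying integrated firefly luciferase, in red cells at 2% hematocrit and 0.05% parasitemia final, kept at 37 C, 5% CO2; luminescence loss indicates inhibition.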
# Sm TGR block – S. mansoni TGR enzyme inhibition. Q962Y6. purified TGR, DTNB reduction, TNB absorbance 405 nm. 3% of 360,000 active. AID 485364. Potency, µM (highest dose often 114 µM), actives largely listed as inhibitors; also: nearly all actives have a fitted effect of over 60% in size
#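 Kinetic colorimetric format: TGR-catalysed, NADPH-driven DTNB reduction monitored via TNB absorbance. Enzyme dispensed at 20 nM; compound exposure 15 min at room temperature before reaction start.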
# SARS PLP yeast – inhibitors of SARS-CoV papain-like protease in yeast. S. cerevisiae expressing SARS-CoV PLpro, growth rescue. Potency, µM (doses to about 32.9 µM), most hits filed as activators. 0.19% of 330,000 active. AID 485353; calls by dose curve; also: nearly all actives have a fitted effect of over 55% in size
# Pf growth 48h – P. falciparum growth inhibition at 48 hours (one generation); AID 504832; 5.9% of 310,000 active; Potency, µM (top dose mostly 28.7 µM), usual class: inhibitors; P. falciparum luciferase growth in erythrocytes, 48 h
#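 Firefly luciferase activity from engineered P. falciparum reports growth; inhibitors lower the luminescent signal. Cultures contained 2% hematocrit erythrocytes at 0.1% final parasitemia.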
# Numbers stand for hits; . = inactive; ? = inconclusive; / = no result given. Unless noted, calls follow the shape of the dose curve; as a rule, active = well fitted curve in the direction sought with a large enough effect; inconclusive = small, poorly fitted or top-dose-only effect, or another doubt; inactive = no such curve, though single readings can be large; an effect the other way counts as inactive or inconclusive.
SMILES,Pf growth 96h,Sm TGR block,SARS PLP yeast,Pf growth 48h
Cc1occc1-c1nnc(SCC(=O)c2ccc(Cl)cc2)n1C,/,40µM,.,.
CCn1nc(-c2ccccc2)c(-c2ccccc2)c(C(=O)Nc2ccc(NC(C)=O)cc2)c1=O,/,.,/,/
O=C(Nc1ccc(F)cc1)C(c1ccccc1)N1CCN(S(=O)(=O)c2ccc3ccccc3c2)CC1 (stereo not drawn),.,.,.,13µM
CCOC(=O)CNC(=O)Cn1cnc2sc(C)c(S(=O)(=O)N3CCOCC3)c2c1=O,?,.,.,.
CCN(CC(=O)Nc1c(F)cccc1F)C(=O)c1ccc2c(c1)OCO2,.,.,.,.
Cc1c(NC(=O)C(C)OC(=O)c2sc3ccccc3c2Cl)c(=O)n(-c2ccccc2)n1C (stereo not drawn),.,.,.,.
CC1=C(C(=O)Nc2ccccc2C)C(c2cccnc2)n2nc(SCc3ccccc3)nc2N1 (stereo not drawn),/,.,/,/
COc1ccc(CCNC(=O)C2COc3ccccc3C2)cc1OC (stereo not drawn),/,.,/,/
Cc1cccc(N2CCN(c3nc4ccc(C)cc4n4cnnc34)CC2C)c1 (stereo not drawn),/,.,/,/
CCOc1ccc(NC(=S)NCc2ccco2)cc1,.,.,.,.
Cc1cccn2c(=O)c(C=O)c(N3CCSCC3)nc12,.,.,.,.
CCOC(=O)c1c(S(=O)(=O)N2CCCC(C(=O)N3CCN(c4ccc(F)cc4)CC3)C2)c(C)n(C)c1C (stereo not drawn),/,.,/,/
CC12CCC(=O)N1C(C(=O)Nc1ccccc1N1CCCCC1)CS2 (stereo not drawn),?,.,.,10µM
COC(=O)C1=C(c2ccccc2)c2ccccc2S(=O)(=O)N1CC(=O)Nc1ccc(F)c(F)c1,/,.,/,/
CC1C2(C)OCC(C#N)(C(=N)O2)C1(C#N)C#N (stereo not drawn),.,12.6µM,.,?
Cc1ccc(N2CC(C(=O)NCCS(=O)(=O)N3CCN(c4ccccc4)CC3)CC2=O)cc1C (stereo not drawn),.,.,.,?
O=C(NCc1ccco1)c1cc2sccc2n1Cc1ccccc1,2.08µM,.,.,11.7µM
Cc1nc(-c2ccc(S(=O)(=O)N3CCCN(CCc4ccccc4)CC3)s2)cs1,4.1µM,.,.,?
CC(C)(O)C#Cc1ccc([C@@H]2C[C@H]3CN(c4ccccc4)C(=O)[C@]34CCCN24)s1,.,.,.,?
c1ccc(Cn2nnc3ccccc32)cc1,?,.,.,.
CCOc1ccccc1N(C(=O)c1snc(C(N)=O)c1N)C(C(=O)NC1CCCC1)c1cccs1 (stereo not drawn),?,.,.,9.28µM
Cc1ccc(Cn2nc(C)c(NC(=O)CCCn3nc([N+](=O)[O-])c(Cl)c3C)c2C)cc1,.,.,.,.
O=C(Nc1cccc(C2=NCCN2)c1)Nc1cccc(C2=NCCN2)c1,1.2µM,/,/,1.7µM
O=C(Nc1ccc(F)cc1F)c1cc(-c2ccco2)nc2ccccc12,?,11.2µM,.,.
Cc1ccc2c(c1)CCCN2N=O,.,.,?,.
SMILES,Pf growth 96h,Sm TGR block,SARS PLP yeast,Pf growth 48h
O=[N+]([O-])c1ccc2c(c1)nc1n2CCN(C2CCCCC2)C1,.,35.5µM,.,?
CCN(CC)C(=O)c1c(-c2ccccc2)c(-c2ccccc2)nn(CC)c1=O,/,.,/,/
Brc1ccc(C2=Nc3cccc4cccc(c34)N2)o1,?,?,.,?
Cc1ccc(CC(=O)NNC(=O)c2ccncc2)cc1C,.,.,.,?
CCOC(=O)c1oc2ccc(S(=O)(=O)N3CCOCC3)cc2c1C,1.9µM,.,.,.
O=C(Nc1ccc(NC(=S)NC(=O)c2ccccc2F)cc1)c1cccs1,?,.,.,?
CC(C)Cn1c(=O)[nH]c(=O)c2c(C(F)(F)F)cc(-c3ccccc3)nc21,8.3µM,.,.,?
Cc1ccc(OCCOC(=O)Nc2ccccc2)cc1,.,.,.,.
O=S(=O)(c1ccc(N2CCCC2)nc1)N1CCOCC1,/,.,.,.
COc1ccc(C2c3ccc(O)cc3Oc3ncn4nc(-c5ccncc5)nc4c32)cc1OC (stereo not drawn),3.3µM,.,.,1.3µM
Cc1c(Cl)c([N+](=O)[O-])nn1CCCC(=O)Nc1cccc(Cl)c1Cl,?,.,.,.
CCN(CC)c1ccc(N=Cc2c(O)n(-c3ccc(OC)cc3)c(=O)[nH]c2=O)cc1,10µM,.,.,/
c1ccc(CNc2nc(CN3CCOCC3)nc3scc(-c4ccccc4)c23)cc1,?,.,.,?
CCC(=O)N(CCC(c1ccc(C)cc1)c1ccco1)Cc1ccco1 (stereo not drawn),?,14.1µM,.,2.33µM
CC(/C=C\C=C\c1ccccc1)=N\NC(=O)c1cncc(Br)c1,0.93µM,40µM,.,?
O=c1oc2ccccc2cc1-c1nc(-c2cccs2)no1,/,.,/,/
Cc1ccc(C)c(C(C)NC(=S)NCc2ccc(F)cc2)c1 (stereo not drawn),.,.,.,3.29µM
COc1ccc(C(CCN2CCOCC2)c2c(OC)cc(OC)c3c(-c4ccccc4)cc(=O)oc23)cc1 (stereo not drawn),/,/,.,/
COc1ccccc1CN1CCNC(=O)C1CC(=O)NCC1CCOCC1 (stereo not drawn),9.3µM,.,.,.
COc1ccc(S(=O)(=O)NCc2ccc(C(=O)N3CCc4ccccc4C3)cc2)cc1,6.6µM,.,.,?
CCN(CC)CCCNC(=O)c1cc2c(Cl)nc3ccccc3c2s1,?,.,.,?
CN1CCN(c2ccc([N+](=O)[O-])cc2C(=O)N2CCCCC2)CC1,12µM,.,.,.
O=C(Cc1nc2ccccc2[nH]1)NCc1ccco1,.,.,.,.
Clc1ccc(-c2csc3ncnc(NCCN4CCOCC4)c23)cc1,?,.,.,/
CN(C(=O)COc1cc(=O)n(C)c2ccccc12)c1ccc(Cl)cc1,?,.,.,/
SMILES,Pf growth 96h,Sm TGR block,SARS PLP yeast,Pf growth 48h
O=C(Cn1cnc2onc(-c3ccc(F)cc3)c2c1=O)Nc1ccc(F)c(Cl)c1,/,.,/,/
Cc1cc(NC(=O)Cc2cc(F)cc(F)c2)no1,.,.,.,.
O=C(Nc1ccc(S(=O)(=O)N2CCCCC2)cc1)C1CC(=O)N(Cc2ccccc2)C1 (stereo not drawn),?,.,.,13µM
CCSc1nc2sc3c(c2c2[n+]1CC(CBr)O2)CCCC3 (stereo not drawn),.,45µM,.,.
CCN(CC)Cc1c(NC(=O)c2ccc(OC)cc2)sc2c1CCCC2,/,.,/,/
CC(OC(=O)c1ccc([N+](=O)[O-])s1)C(=O)NC1CCCCC1C (stereo not drawn),?,.,.,13.1µM
C=CCn1c(COc2cccc(C)c2)nnc1SC(C)C(=O)NC1CC1 (stereo not drawn),13µM,.,.,?
